# From PubChem BioAssay
# VHR inh abs = DUSP3 (human) phosphatase inhibition; P51452; recombinant VHR phosphatase, pNPP absorbance; inhibition, % at 13.3 µM; 290,000 tested, 0.52% active; in the data active means inhibition above about 50%
# PrPC surface inh = cell surface PrPC inhibition, primary TR-FRET screen; P04156; TR-FRET read-out; inhibition, % at 13.8 µM; 370,000 tested, 0.43% active; AID 720596; in the data active means inhibition above about 24%; further: 0% = median of the test wells and 100% = reference compound wells
# BJeLR viability = kills HRASV12-expressing BJeLR cells; inhibition, % (test concentration not listed); BJeLR (HRASV12) viability, CellTiter-Glo ATP luminescence, 48 h; 300,000 tested, 0.17% active; in the data active means inhibition above about 50%
# SARS 3CLpro inh = SARS-CoV 3CLpro protease inhibition | AID 1706 | 290,000 tested, 0.14% active | P0C6X7 | recombinant SARS-CoV 3CLpro, quenched FRET peptide cleavage | inhibition, % at 6 µM; in the data active means inhibition above about 12%
# PrPC TRFRET cf = cell surface PrPC inhibition, TR-FRET confirmation; shares compounds with PrPC surface inh; cell surface PrPC level; inhibition, % at 13.8 µM; 1,500 tested, 65% active; in the data active means inhibition above about 25%
# LD9 tox = counter-screen for PrPc inhibitors: cytotoxicity in LD9 cells | shares compounds with PrPC surface inh | luminescence viability | inhibition, % at 13.8 µM | 1,500 tested, 29% active; in the data active means inhibition above about 9.5%
# * = called active by the depositor; · = no result given. In the library only some 1.1% were active in any assay of this set; here they are far more common.
SMILES,VHR inh abs,PrPC surface inh,BJeLR viability,SARS 3CLpro inh,PrPC TRFRET cf,LD9 tox
C(=C\c1ccccc1)/CN1CCN(C(c2cccc3ccccc23)c2nnnn2-c2ccc3c(c2)OCCO3)CC1 (stereo unspecified),·,-12,·,·,·,·
COc1ccc(Br)cc1C(C[N+](=O)[O-])c1c(N)n(C)c(=O)n(C)c1=O (stereo unspecified),-15,68*,4,7,38*,33*
S=C1NC2=C(C(c3ccc(Br)cc3)N1)N1CCC2CC1 (stereo unspecified),17,26*,4,-8,25*,0
COCCNC(=O)/C(C#N)=C/c1c(N2CCN(c3ccc(OC)cc3)CC2)nc2c(C)cccn2c1=O,34,-11,-4,4,·,·
CC(Cc1ccccn1)NC(=O)c1ccc(OC2CCN(CCc3ccccc3)CC2)cc1 (stereo unspecified),21,-7,-1,-4,·,·
Cc1cccc(CNC(=O)Nc2nnc([C@H]3C[C@H](O)[C@@H](CO)O3)s2)c1,·,-1,·,·,·,·
Cn1c(SCC(=O)N2CCc3ccccc3C2)nnc1-c1ccncc1,10,41*,11,-5,-5,-8
Cc1c(C(=O)Nc2ccc(-c3nnc4n3CCCCC4)cc2)oc2ccc(Br)cc12,14,40*,6,-2,49*,6
Cc1cc(Cl)c(S(=O)(=O)NC(C(=O)O)C(C)C)cc1OCC(=O)NC1CCCCC1 (stereo unspecified),12,5,-1,2,·,·
c1ccc(Nc2nc(NCc3ccco3)c3ccccc3n2)cc1,29,28*,3,-4,35*,15*
CCOC1=C2CN(S(=O)(=O)c3ccc(C)cc3)[C@H](c3ccccc3)C[C@@H]2N(S(=O)(=O)c2ccc(C)cc2)[C@H](c2cccs2)C1,·,-2,·,·,·,·
CC1=C(C(=O)c2ccccc2)C(c2ccc(O)cc2)NC(=S)N1 (stereo unspecified),-6,-4,8,-1,·,·
COc1cccc(N2C(=NC(=O)C3CCCO3)SC3CS(=O)(=O)CC32)c1 (stereo unspecified),-1,-4,2,3,·,·
COc1ccc(C(=O)N/N=C/c2cccc3cccnc23)cc1,20,18,-3,-2,·,·
CCCCn1c(=O)[nH]c(=O)c2c1nc(Cn1ncc(Cl)c(Cl)c1=O)n2CCC,6,44*,-27,-1,43*,71*
O=C(Nc1ccc(S(=O)(=O)C(F)F)cc1)c1cccc(S(=O)(=O)N2CCOCC2)c1,-2,29*,12,0,16,16*
CN1CCc2c(sc(NC(=O)c3ccc([N+](=O)[O-])o3)c2C(N)=O)C1,-4,44*,0,-2,42*,61*
C/C(=N\Nc1nc2ccccc2[nH]1)c1ccccn1,13,26*,74*,0,48*,69*
CCc1sc(C(=O)NCCCn2ccnc2)cc1Br,39,6,-7,7,·,·
CCN(CC)CC(C)(C)C(=O)/C=C/c1ccc(/C=C/C(=O)C(C)(C)CN(CC)CC)cc1,·,90*,·,·,105*,96*
COc1ccc2c(C)cc(SCc3c(C)noc3C)nc2c1,7,67*,7,-1,88*,-5
Cc1cnc(NC(=O)CN2CCN(c3ccccn3)CC2)s1,-3,38*,7,-2,31*,11*
COc1ccc2ccccc2c1/C=N/NC(=O)c1cccc([N+](=O)[O-])c1,16,26*,2,-5,-1,-9
CCCS(=O)(=O)NC(=O)C1(C)CCN(C(=O)c2cc(C)nn2C(C)(C)C)C1 (stereo unspecified),·,-4,·,·,·,·
Cc1ccc(N2C(=O)c3ccccc3C2=O)cc1,12,10,16,3,·,·
SMILES,VHR inh abs,PrPC surface inh,BJeLR viability,SARS 3CLpro inh,PrPC TRFRET cf,LD9 tox
CCCCN1CC(COc2ccc(OC)cc2)OCCS1(=O)=O (stereo unspecified),·,2,·,·,·,·
CN(CC(=O)Nc1cccc(F)c1)CC(=O)Nc1cc(S(=O)(=O)N2CCOCC2)ccc1Cl,·,5,·,·,·,·
CCOC(=O)C1(Cc2cccc(Cl)c2)CCCN(C(=O)c2cnn(CC)c2)C1 (stereo unspecified),17,1,-4,-4,·,·
CCOC(=O)CN1C(=O)N2C[C@H]3CON(C)[C@H]3C[C@H]2c2ccccc21,·,3,·,·,·,·
CCCN1C(=O)c2ccccc2NC1c1ccc(OC)cc1OC (stereo unspecified),8,-2,-4,3,·,·
C=CCn1c(CCNC(=O)c2ccccc2F)nnc1SCc1nc2ccccc2c(=O)[nH]1,26,-7,13,-2,·,·
COc1ccc(Br)cc1Cn1nnc(C(=O)Nc2ccc3c(c2)OCCO3)c1N,-15,25*,-2,4,18,0
CSc1ccc(C(=O)C2CCCN(Cc3cccn3-c3cccnc3)C2)cc1 (stereo unspecified),22,1,-6,2,·,·
O=S(=O)(Nc1ccccc1)C1CCCCC1,·,10,·,·,·,·
COCCCNC(=O)/C(C#N)=C/c1cccc(NC(=O)c2ccccc2Cl)c1,42,-1,8,2,·,·
O=S(=O)(Nc1ccc(Cc2ccncc2)cc1)c1ccc(Cl)c(Cl)c1,33,31*,-3,8,32*,16*
CCOc1ccc(CCNC(=O)C2CCCN(S(=O)(=O)N3CCCCC3)C2)cc1OCC (stereo unspecified),·,3,·,·,·,·
CCOC(=O)COc1cc(Br)c(/C=N/Nc2ccccc2)cc1OC,31,61*,0,-5,64*,-8
CC(=O)c1sccc1NC(=O)c1ccccc1C(=O)O,16,47*,11,-2,109*,-6
CCC1CN2CCc3cc(OC)c(OC)cc3C2CC1CC1NCCc2c1[nH]c1ccc(O)cc21 (stereo unspecified),·,87*,·,·,100*,43*
COc1cccc(N2CCN(c3ncnc4c3[nH]c3ccccc34)CC2C)c1 (stereo unspecified),35,55*,10,-4,75*,90*
Cc1nnc(SCc2nc3scc(-c4ccccc4)c3c(=O)[nH]2)s1,10,4,-1,1,·,·
O=C(NCc1cccnc1)c1cc(C2CCCN(C(=O)c3ccccn3)C2)on1 (stereo unspecified),·,-11,·,·,·,·
O=C(Cc1ccc(-n2c(=O)c3ccccc3n(Cc3ccccc3F)c2=O)cc1)NCC1CCCO1 (stereo unspecified),8,67*,-1,2,4,-4
COc1cc2c(cc1OC)C(Cc1ccc(O)cc1)NCC2 (stereo unspecified),0,1,-2,-3,·,·
COc1ccc(C(=O)NNC(=O)CSc2nc(C(C)C)nc3ccccc23)cc1,20,81*,-7,-1,101*,-17
Cc1c(C(=O)N2CCCCC2)c(S(=O)(=O)N(C)Cc2ccco2)c(C)n1C,-22,-1,-5,1,·,·
Cc1ccc(-n2nc3ccc(NC(=S)NC(=O)/C=C/c4ccco4)cc3n2)cc1,-10,65*,1,2,42*,-5
CCOc1cc(N2CCOCC2)c(OCC)cc1NC(=O)c1cnccn1,·,-7,·,·,·,·
